TDP1 cell noCPT: qHTS for Inhibitors of human tyrosyl-DNA phosphodiesterase 1 (TDP1): qHTS in cells in absence of CPT. DT40 Tdp1-/- hTDP1 cells, no CPT, ATP luminescence, 48 h. Potency, µM (doses to about 46.2 µM), for inactives: at the top dose activity change, negative = growth inhibition, hits mostly inhibitors. 420,000 tested, 15% active. AID 686978, 2013; also: potency is read from the fitted curve at half-maximal effect; nearly all actives have a fitted effect of over 55% in size
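Stably hTDP1-transfected Tdp1-null chicken DT40 cells were treated with library compounds minus camptothecin and grown for at least 48 hr at 37 °C, after which cellular ATP was quantified by luminescence.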
CtBP-E1A blk: CtBP/E1A binding inhibition; activity change, % (test concentration not listed); AlphaScreen GST-E1A/His-CtBP binding, 1536-well; active compounds read low; AID 651724; 340,000 tested, 0.49% active; in the data active = activity change below about -65%; inconclusive = mostly about -30% to -63%
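Protein mix (5X: 125 nM each GST-E1A, His-CtBP) was incubated with pinned compound 2 h at 37 deg C in dark, in 50 mM Tris pH 8.0 buffer with 300 mM NaCl. Glutathione donor and nickel acceptor beads followed; AlphaScreen signal read after 1 h.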
TDP1 block: blocks human tyrosyl-DNA phosphodiesterase 1 | recombinant TDP1, AlphaScreen DNA substrate cleavage | 350,000 tested, 0.28% active | Q9NUW8 | Potency, µM (highest dose often 130 µM), without a hit: at the highest dose activity change, negative = inhibition, hits mostly inhibitors; also: potency is read from the fitted curve at half-maximal effect; nearly all actives have a fitted effect of over 40% in size
Target sequence (Q9NUW8 whole entry, looked up): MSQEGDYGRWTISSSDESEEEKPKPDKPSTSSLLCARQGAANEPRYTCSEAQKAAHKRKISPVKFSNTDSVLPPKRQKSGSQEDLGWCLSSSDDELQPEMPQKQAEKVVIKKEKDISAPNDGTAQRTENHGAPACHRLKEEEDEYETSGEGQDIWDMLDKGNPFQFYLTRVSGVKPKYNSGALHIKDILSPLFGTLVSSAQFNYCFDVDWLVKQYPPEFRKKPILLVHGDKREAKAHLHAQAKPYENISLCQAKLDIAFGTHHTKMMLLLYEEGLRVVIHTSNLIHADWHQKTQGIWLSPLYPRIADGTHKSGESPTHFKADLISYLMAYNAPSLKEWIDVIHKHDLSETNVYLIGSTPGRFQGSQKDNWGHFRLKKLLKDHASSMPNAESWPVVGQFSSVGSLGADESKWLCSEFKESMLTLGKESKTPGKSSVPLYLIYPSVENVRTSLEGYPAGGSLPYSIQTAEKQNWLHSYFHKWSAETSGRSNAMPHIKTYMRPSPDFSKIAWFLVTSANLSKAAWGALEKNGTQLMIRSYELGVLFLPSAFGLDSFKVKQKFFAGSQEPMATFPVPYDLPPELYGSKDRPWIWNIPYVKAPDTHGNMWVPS
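Compounds were preincubated with Tdp1 (1 nM final) for 15 min at room temperature before substrate (15 nM final) started a 5 min reaction; beads (10 ug/ml final) were then added for 10 min before AlphaScreen detection.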
Six1-Eya2 inh: blocks human Six1 binding to Eya2; activity change, % (concentration not given with the values); AlphaScreen GST-Six1/His-Eya2 binding, biochemical; active compounds read low; 360,000 tested, 0.56% active; in the data active = activity change below about -65%; inconclusive = mostly about -30% to -63%
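GST-Six1 + His-Eya2 (5X stock: 250/500 nM); Tris pH 8.0, 300 mM NaCl, 0.05% BSA, 0.02% Tween 20; GSH donor/Ni acceptor beads; 1 h 37 °C dark; AlphaScreen readout.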
DT40 TDP1 CPT: DT40-hTDP1 cell growth loss with CPT. AID 686979. chicken DT40 Tdp1-/-;hTDP1 cells + 20 nM CPT, ATP luminescence, 48 h. Potency, µM (doses to about 46.2 µM), for inactives: at the highest dose activity change, negative = growth inhibition, hits mostly inhibitors. 420,000 tested, 12% active; also: potency is read from the fitted curve at half-maximal effect; nearly all actives have a fitted effect of over 55% in size
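Chicken DT40 Tdp1-/- cells complemented with human TDP1, 400 cells/well, exposed to compounds plus 20 nM camptothecin for at least 48 h at 37 C; viability read as ATP content by CellTiter-Glo luminescence.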
IL1B secr inh: inflammasome signaling inhibition, IL-1 beta readout | 360,000 tested, 4.7% active | activity change, % at 57.5 µM | THP-1 LPS/ATP IL-1B secretion, AlphaLISA, 16 h; active compounds read low; in the data active = activity change below about -50%; inconclusive = mostly about -30% to -49%
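Secreted IL-1B measured by AlphaLISA bead assay after 16 h compound exposure of THP-1 cells; compounds (final up to 57.5 uM) added 1 h before LPS (250 ng/mL) and ATP (1.25 mM) stimulation; lower signal means less secretion.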
An asterisk follows results filed as active; ? = inconclusive; nt = not tested or not shown; [ ] = another dose, or the depositor's remark. Shown are actives, neighbours in structure and some others; about 18% of the full set was active somewhere. Unless noted, calls follow the shape of the dose curve; as a rule, active = well fitted curve in the direction sought with a large enough effect; inconclusive = small, poorly fitted or top-dose-only effect, or another doubt; inactive = no such curve, though single readings can be large; an effect the other way counts as inactive or inconclusive. % is scaled to controls: 0 for no effect and ±100 for the full control effect.

SMILES | TDP1 cell noCPT | CtBP-E1A blk | TDP1 block | Six1-Eya2 inh | DT40 TDP1 CPT | IL1B secr inh
N#CC1=C(N)c2ccccc2CC12CCCCC2 | ? | 1 | 3% | -2 | ? | -52*
NC(=O)N/N=C/c1ccccc1OC(=O)c1ccccc1Br | -25% | -21 | 5% | -9 | -4% | 3
COc1ccc(CNC(=O)C2CCN(C(=O)c3csc(Nc4ccc(C)cc4)n3)CC2)cc1 | ? | 25 | nt | -10 | ? | -53*
O=[N+]([O-])c1ccc(N2CCN(C(=S)c3cccc([N+](=O)[O-])c3)CC2)cc1 | 21µM* | -4 | 2% | -1 | 15µM* | -16
Cc1ccc(NC(=O)c2ccc(Cl)c(S(=O)(=O)N3CCc4ccccc43)c2)nc1 | 26µM* | -30 | nt | 3 | ? | -16
O=C(Nc1ccc2c(c1)OCO2)N1CCN(c2ncccn2)CC1 | -9% | 3 | 2% | -1 | -4% | -5
CN(c1ccccc1)S(=O)(=O)c1cccc(NC(=O)CSc2nnc(N)s2)c1 | 8.2µM* | -18 | 5% | -11 | 8.2µM* | -3
Cn1c(C2CCCN2C(=O)OC(C)(C)C)n[nH]c1=S (centres undefined) | 2% | -9 | 0% | -3 | -2% | 0
COc1ccc(O)c(C=NCC(C)N=Cc2cc(OC)ccc2O)c1 (centres undefined) | -11% | -21 | 3% | ? | 23% | -9
CC[n+]1ccc(C)c2cc(P(=O)(c3ccccc3)c3ccccc3)ccc21 | ? | -15 | -5% | 3 | -3% | -14
O=C(O)/C=C/C(=O)Nc1ccc(N2CCOCC2)nc1N1CCOCC1 | 23µM* | 3 | 7% | -2 | 21µM* | -7
O=C1C2C3c4ccccc4C(c4ccccc43)[C@@H]2c2nc3ccccc3n21 (some centres undefined) | 10µM* | -1 | 2% | 7 | 12µM* | 1
CC(C)(C)c1ccc(C(=O)N2CCN(CCc3ccccn3)CC2)cc1 | ? | nt | 3% | nt | -8% | nt
CN(C)c1ccc(CN(CC2CCCO2)C(=O)c2cc3ccccc3o2)cc1 (centres undefined) | ? | -14 | 12% | ? | 18µM* | -23
CCOC(=O)[C@]12CCC=C1N(Cc1ccc(Cl)cc1Cl)C(=O)[C@H](CC(=O)NCCCN1CCCC1=O)C2 | ? | -10 | nt | 5 | 18µM* | -12
CCOC(=O)c1ccccc1NC(=O)Cn1c(=O)n(Cc2nc(C)no2)c(=O)c2ccccc21 | -29% | nt | -3% | nt | ? | nt
NC(=O)c1ccccc1NC(=O)/C=C/c1ccc(Cl)cc1 | 16µM* | 5 | 3% | -1 | ? | -14
COC(=O)[C@@]12C[C@@H](CC(=O)N3CCN(C(=O)C4CC4)CC3)C(=O)N(Cc3ccc4c(c3)OCO4)C1=CCC(C)(C)C2 | 16µM* | -17 | nt | 8 | ? | 5
CCC(C)[C@H](NC(=O)N1CC(=O)Nc2ccccc21)C(=O)N[C@H](Cc1ccccc1)C(=O)O (some centres undefined) | -4% | 3 | nt | 0 | 0% | 7
CCOc1ccc(NS(=O)(=O)c2ccc(OCC)c3ncccc23)cc1 | 10µM* | -16 | 5% | -10 | 11µM* | 29
Cc1cc(-n2c(C)cc(C(=O)CN3C(=O)NC4(CCCCCC4)C3=O)c2C)no1 | ? | 5 | 8% | -7 | -25% | -15
CCCNc1ccc(S(=O)(=O)N(C(C)C)C(C)C)cn1 | ? | 0 | 2% | 39 | -5% | 10
COc1ccc(/C=C/C(=O)c2ccc(O)cc2)cc1 | ? | 8 | 5% | 7 | -3% | -80*
CC1C(=O)C(C)C(c2cccs2)NC1c1cccs1 (centres undefined) | -11% | 11 | -5% | 14 | -13% | 10
N#Cc1cn(CCOC(=O)c2cccc(C(F)(F)F)c2)c(=O)[nH]c1=O | ? | 1 | 2% | 2 | 3% | -4
SMILES | TDP1 cell noCPT | CtBP-E1A blk | TDP1 block | Six1-Eya2 inh | DT40 TDP1 CPT | IL1B secr inh
CCn1c2ccccc2c2nnc(SCc3ccc(C(=O)OC)o3)nc21 | 23µM* | -23 | -2% | -23 | 18µM* | -21
CCOc1ccccc1N1CCN(C(=O)CCCN2C(=O)c3cccc4cccc(c34)C2=O)CC1 | 21µM* | -21 | 5% | -20 | 21µM* | -16
COC(=O)c1sc2ccccc2c1NC(=O)c1ccc(S(=O)(=O)N2CC(C)CC(C)C2)cc1 (centres undefined) | 18µM* | 11 | 5% | 0 | 21µM* | 13
CS(=O)(=O)c1ccc(Cl)c(NC(=O)CN2CCN(S(=O)(=O)/C=C/c3ccccc3)CC2)c1 | 3.3µM* | nt | nt | -1 | ? | -17
Cc1cc(N2CCN(C)CC2)nc2ccc(NC(=S)NCCN3CCc4ccccc4C3)cc12 | ? | nt | 3% | -18 | ? | -1
CCCCCSc1nnc2c(n1)OC(CC)Nc1ccc(Br)cc1-2 (centres undefined) | ? | nt | 2% | nt | ? | nt
COc1ccc(F)cc1S(=O)(=O)N1CCN(Cc2ccc3c(c2)OCO3)CC1 | -22% | 5 | 3% | -4 | 10% | 6
Cc1ccc(OCCCN2C(=O)C(=O)c3cccc(C)c32)cc1 | 15µM* | -3 | 10% | -16 | 7.3µM* | 14
O=C(NCCC1=CCCCC1)Nc1ccc2nsnc2c1 | 10µM* | 9 | 0% | 6 | ? | -94*
CNc1nc(-c2ccc3c(c2)CCN3C(=O)c2cccc(F)c2)cs1 | 21µM* | -10 | 8% | -6 | 23µM* | ?
CCOCCCNC(=O)CN1C(=O)COc2ccc(S(=O)(=O)N3CCC(C)CC3)cc21 | 15% | -11 | 1% | 5 | -4% | ?
Cc1cc(Br)cn2c(Cc3ccccc3C(F)(F)F)c(-c3ccccc3)nc12 | ? | -17 | nt | -4 | ? | 43
O=C(c1ccc(F)c(F)c1)N1CCCc2ccccc21 | ? | nt | nt | -3 | 3% | 20
Cc1ccc(C(=O)Nc2ccncc2)cc1S(=O)(=O)N1CCOCC1 | ? | -18 | -13% | -12 | ? | 40
C/C(=N\Nc1cccc([N+](=O)[O-])c1)c1ccccc1O | ? | -16 | 3% | -12 | ? | -22
CSCC(=O)Nc1ccc(F)c(Cl)c1 | 2% | 19 | 0% | 1 | -4% | -6
COC(=O)c1c(-c2cccs2)csc1NC(=O)c1cc(OC)cc(OC)c1 | ? | nt | -12% | nt | 16µM* | nt
COc1cccc(Cn2cccc(NC(=O)Nc3ccc(C#N)cc3)c2=O)c1 | 8.2µM* | -8 | 3% | -1 | 18µM* | -4
Cc1ccc(-c2nnn(CC(=O)N(c3cccc(F)c3)C(C(=O)NC3CCCC3)c3ccco3)n2)o1 (centres undefined) | 16µM* | 3 | 3% | 1 | 21µM* | 2

Screening data as filed in PubChem BioAssay.
